# Source: PubChem BioAssay AID624312 (National Center for Advancing Translational Sciences (NCATS), 2012)
# Inconclusive results are not listed. Activity calls are given as the source filed them. Calls come from the whole dose curve; as a rule, active = well fitted inhibition curve with a large enough effect; inconclusive = small, poorly fitted or top-dose-only effect; inactive = no such curve, though single readings can be large or run the other way.
# Biological target: Peptidyl-prolyl cis-trans isomerase NIMA-interacting 1 (Homo sapiens) (UniProt Q13526)
# Sequence (Q13526 whole entry, looked up): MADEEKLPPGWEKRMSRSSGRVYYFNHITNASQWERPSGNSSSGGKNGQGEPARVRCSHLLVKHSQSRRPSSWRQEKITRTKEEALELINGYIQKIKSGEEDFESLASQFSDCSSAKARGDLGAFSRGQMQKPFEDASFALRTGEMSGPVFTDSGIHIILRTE
# Experiment: qHTS Assay to Find Inhibitors of Pin1: Hit Validation using Tamra Binding
# Conditions: Pin1 Tamra-peptide displacement, fluorescence polarization, 10 min
# Excerpt: The unique chemical properties of Pro allow for the adoption of two completely distinct amide bond conformations (cis and trans). Peptidyl-prolyl cis/trans isomerases (PPIases) are evolutionary conserved enzymes that catalyze cis/trans isomerization of peptidyl-prolyl peptide bonds. Distinct from all other PPIases such as cyclophilins and FK506-binding proteins (FKBPs), Pin1 binds a subset of phos.Ser/Thr-Pro-containing proteins using its protein-targeting WW domain and isomerizes only specific phos.Ser/Thr-Pro bonds, which cannot be effectively catalyzed by other known PPIases. […] The goal of this screen is to find small-molecule inhibitors of Pin1 using a fluorescence polarization competition assay.In the primary screen, a HiFluor-488-labeled peptide binds to the active site of Pin1 and can be displaced by compounds. […] To validate the hits using a different read-out, this Tamra binding assays was used against all the hits identified from the primary screen. […]
# Briefly, 2 uL of Pin1 (all columns but column 3, which just receives buffer and serves as negative control) are dispensed into Greiner black solid bottom 1536-well assay plates. […] Finally, plates are transferred to a ViewLux high-throughput CCD imager (PerkinElmer), wherein end-point measurements of fluorescence polarization are acquired. […]
structure (smiles),measurement,value
Cc1cc2c(C(C)C)c(O)c(O)c(C=O)c2c(O)c1-c1c(C)cc2c(C(C)C)c(O)c(O)c(C=O)c2c1O,Potency,1690 nM (active)
